Data published in PubChem BioAssay AID1159580 (chemical genetic matrix, 2015).
Out of some 5,500 compounds screened, about 2,000 (36%) were called active. Not shown: some 18% with an inconclusive outcome. No stated cut-off is given here; in the data, active means normalized growth mostly below about 0.91 (no sharp cut-off); inconclusive means no clear call, values can overlap the other calls; inactive means mostly above about 0.92. The list shows a part of the results.

Test: chemical genetic growth profiling, strain panel (AID 1159580);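 further: tested at 20 µM; growth read once vehicle control cultures reached saturation at 30 °C; 1 = growth at the plate median or of vehicle wells; lower values mean less growth of the strain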
Settings: growth OD

Measured: normalized growth

Cn1cnc([N+](=O)[O-])c1Sc1ncnc2nc[nH]c12
inactive: S. cerevisiae deletion strains, locus YKL009W, strain mrt4, hits give low values 0.983 | S. cerevisiae deletion strains, locus YKL068W, hits give low values 0.997 | S. cerevisiae deletion strains, locus YKL085W, strain MDH1 (second series), hits give low values 1 | S. cerevisiae deletion strains, locus YKL085W, strain MDH1, hits give low values 1 | S. cerevisiae deletion strains, locus YKL160W, strain elf1, hits give low values 1.04 | S. cerevisiae deletion strains, locus YKL190W, strain CNB1, hits give low values 1.01 | S. cerevisiae deletion strains, locus YKR001C, strain vps1, hits give low values 0.988 | S. cerevisiae deletion strains, locus YKR026C, strain gcn3, hits give low values 1.01 | S. cerevisiae deletion strains, locus YKR091W, strain srl3, hits give low values 1.01 | S. cerevisiae deletion strains, locus YLL001W, strain dnm1, hits give low values 1.02 | S. cerevisiae deletion strains, locus YLL026W, hits give low values 1.03 | S. cerevisiae deletion strains, locus YLL041C, strain sdh2, hits give low values 1.02 | S. cerevisiae deletion strains, locus YLR027C, strain aat2, hits give low values 1.02 | S. cerevisiae deletion strains, locus YLR039C, strain RIC1, hits give low values 1.09 | S. cerevisiae deletion strains, locus YLR058C, strain SHM2, hits give low values 1.01 | S. cerevisiae deletion strains, locus YLR102C, strain apc9, hits give low values 0.993 | S. cerevisiae deletion strains, locus YLR113W, strain HOG1, hits give low values 1.03 | S. cerevisiae deletion strains, locus YLR221C, strain rsa3, hits give low values 1.01 | S. cerevisiae deletion strains, locus YLR258W, strain gsy2, hits give low values 1.02 | S. cerevisiae deletion strains, locus YLR262C, strain YPT6 (second series), hits give low values 0.996 | S. cerevisiae deletion strains, locus YLR262C, strain YPT6, hits give low values 1.1 | S. cerevisiae deletion strains, locus YLR268W, strain sec22, hits give low values 0.981 | S. cerevisiae deletion strains, locus YLR320W, strain mms22, hits give low values 1.01 | S. cerevisiae deletion strains, locus YLR330W, strain CHS5, hits give low values 1.01 | S. cerevisiae deletion strains, locus YLR342W, strain FKS1 (second series), hits give low values 1.01 | S. cerevisiae deletion strains, locus YLR342W, strain FKS1, hits give low values 1.02 | S. cerevisiae deletion strains, locus YLR357W, strain rsc2, hits give low values 1 | S. cerevisiae deletion strains, locus YLR370C, strain arc18, hits give low values 1.03 | S. cerevisiae deletion strains, locus YLR371W, strain rom2, hits give low values 0.984 | S. cerevisiae deletion strains, locus YLR384C, strain iki3, hits give low values 1.03 | S. cerevisiae deletion strains, locus YLR418C, strain cdc73, hits give low values 1 | S. cerevisiae deletion strains, locus YML016C, strain PPZ1, hits give low values 1.02 | S. cerevisiae deletion strains, locus YML032C, strain rad52, hits give low values 0.989 | S. cerevisiae deletion strains, locus YML120C, strain ndi1, hits give low values 0.999 | S. cerevisiae deletion strains, locus YML124C, strain tub3, hits give low values 0.994 | S. cerevisiae deletion strains, locus YMR058W, strain fet3, hits give low values 1.01 | S. cerevisiae deletion strains, locus YMR078C, strain ctf18, hits give low values 0.985 | S. cerevisiae deletion strains, locus YMR125W, strain sto1, hits give low values 1.01 | S. cerevisiae deletion strains, locus YMR129W, hits give low values 1.01 | S. cerevisiae deletion strains, locus YMR205C, strain PFK2, hits give low values 1.02 | S. cerevisiae deletion strains, locus YMR223W, strain ubp8, hits give low values 0.994 | S. cerevisiae deletion strains, locus YMR231W, strain pep5, hits give low values 1.02 | S. cerevisiae deletion strains, locus YMR263W, strain SAP30, hits give low values 0.999 | S. cerevisiae deletion strains, locus YMR307W, strain GAS1, hits give low values 1.11 | S. cerevisiae deletion strains, locus YNL067W, strain RPL9B, hits give low values 0.99 | S. cerevisiae deletion strains, locus YNL071W, strain lat1, hits give low values 1.03 | S. cerevisiae deletion strains, locus YNL153C, strain GIM3, hits give low values 0.995 | S. cerevisiae deletion strains, locus YNL175C, strain NOP13, hits give low values 1.01 | S. cerevisiae deletion strains, locus YNL183C, strain NPR1, hits give low values 1 | S. cerevisiae deletion strains, locus YNL197C, strain WHI3, hits give low values 1 | S. cerevisiae deletion strains, locus YNL209W, strain ssb2, hits give low values 1.04 | S. cerevisiae deletion strains, locus YNL224C, strain SQS1, hits give low values 0.966 | S. cerevisiae deletion strains, locus YNL233W, strain BNI4, hits give low values 1 | S. cerevisiae deletion strains, locus YNL248C, strain rpa49, hits give low values 1.06 | S. cerevisiae deletion strains, locus YNL250W, strain rad50, hits give low values 0.99 | S. cerevisiae deletion strains, locus YNL271C, strain bni1, hits give low values 0.993 | S. cerevisiae deletion strains, locus YNL298W, strain CLA4, hits give low values 0.995 | S. cerevisiae deletion strains, locus YNL307C, strain MCK1, hits give low values 0.981 | S. cerevisiae deletion strains, locus YNL322C, strain KRE1 (second series), hits give low values 1.02 | S. cerevisiae deletion strains, locus YNL322C, strain KRE1, hits give low values 1.01 | S. cerevisiae deletion strains, locus YNR049C, strain mso1, hits give low values 1.01 | S. cerevisiae deletion strains, locus YNR052C, strain pop2, hits give low values 0.99 | S. cerevisiae deletion strains, locus YOL006C, strain TOP1, hits give low values 1 | S. cerevisiae deletion strains, locus YOL012C, strain htz1 1.34 | S. cerevisiae deletion strains, locus YOL147C, strain pex11, hits give low values 0.988 | S. cerevisiae deletion strains, locus YOR001W, strain rrp6, hits give low values 1.01 | S. cerevisiae deletion strains, locus YOR061W, strain CKA2, hits give low values 1.02 | S. cerevisiae deletion strains, locus YOR069W, strain VPS5, hits give low values 1.01 | S. cerevisiae deletion strains, locus YOR070C, strain gyp1, hits give low values 1.03 | S. cerevisiae deletion strains, locus YOR080W, strain dia2, hits give low values 1.02 | S. cerevisiae deletion strains, locus YOR083W, strain WHI5 (second series), hits give low values 1.02 | S. cerevisiae deletion strains, locus YOR083W, strain WHI5, hits give low values 0.98 | S. cerevisiae deletion strains, locus YOR106W, strain vam3, hits give low values 1.04 | S. cerevisiae deletion strains, locus YOR136W, strain idh2, hits give low values 0.979 | S. cerevisiae deletion strains, locus YOR144C, strain elg1, hits give low values 0.987 | S. cerevisiae deletion strains, locus YOR184W, strain ser1, hits give low values 0.981 | S. cerevisiae deletion strains, locus YOR231W, strain MKK1, hits give low values 1.06 | S. cerevisiae deletion strains, locus YOR265W, strain rbl2, hits give low values 1.02 | S. cerevisiae deletion strains, locus YOR270C, strain vph1, hits give low values 1.05 | S. cerevisiae deletion strains, locus YOR290C, strain snf2, hits give low values 1.04 | S. cerevisiae deletion strains, locus YOR316C, strain cot1, hits give low values 0.996 | S. cerevisiae deletion strains, locus YPL051W, strain arl3, hits give low values 1.04 | S. cerevisiae deletion strains, locus YPL078C, strain atp4, hits give low values 1.03 | S. cerevisiae deletion strains, locus YPL106C, strain sse1, hits give low values 1.03 | S. cerevisiae deletion strains, locus YPL240C, strain hsp82, hits give low values 1.05 | S. cerevisiae deletion strains, locus YPL241C, strain CIN2, hits give low values 1 | S. cerevisiae deletion strains, locus YPL256C, strain CLN2, hits give low values 1.05 | S. cerevisiae deletion strains, locus YPR119W, strain clb2, hits give low values 0.991 | S. cerevisiae deletion strains, locus YPR141C, strain kar3, hits give low values 0.99 | S. cerevisiae deletion strains, locus YPR163C, strain tif3, hits give low values 0.981 | S. cerevisiae deletion strains, locus YPR167C, strain met16, hits give low values 0.989 | S. cerevisiae deletion strains, strain wtn01, hits give low values 0.988 | S. cerevisiae strains, strain wild type, hits give low values 1.01
